Among all 330,000 compounds or so, about 4,100 (1.2%) were called active. Not shown: some 2% with an inconclusive outcome. Only a selection was taken, and actives are over-represented in it overall. Unmarked numbers belong to inactive results. The calls were made as follows: active = max response of -50% or lower; inconclusive = between -30% and -50%; inactive = -30% or higher.
The compounds below were run against Phosphatidylinositol 5-phosphate 4-kinase type-2 alpha (Homo sapiens) (UniProt P48426) (assay: qHTS for Inhibitors of phosphatidylinositol 5-phosphate 4-kinase (PI5P4K)). Conditions: PI5P4Kalpha enzyme, ADP-Glo luminescence, 60 min; active compounds read low.
From the text: In addition to finding PI5P, we discovered the type II phosphatidylinositol 5-phosphate 4-kinase (PI5P4K) family (alpha, beta, gamma isoforms) that catalyze the conversion of PI5P to PI(4,5)P2. Alternatively, PI(4,5)P2 can also be synthesized through phosphatidylinositol-4-phosphate (PI4P) by the type I phosphatidylinositol 4-phosphate 5-kinases (PI4P5K). These PI5P4K enzymes therefore represent one way by which cells can regulate endogenous PI5P levels and play important roles in insulin signaling and in stress responses.
This proposal aims to identify and optimize specific modulators of human PI5P4K, phosphatidylinositol-5-phosphate 4-kinase (Type II PIPK), a family of kinases that regulate AKT signaling and tumor cell growth. In this project we aim to identify inhibitors of human PI5P4K using a quantitative high-throughput screening approach against the MLSMR containing ~400,000 small molecules.
NIH Chemical Genomics Center [NCGC]
NIH Molecular Libraries Probe Centers Network [MLPCN]
Assay Submitter (PI): Atsuo Sasaki, Beth Israel Deaconess Medical Center
2 microL of PI5P4Kalpha/substrate buffer (columns 1-2, 5-48) are dispensed into Greiner white solid bottom 1536-well assay plates; column 3 receives only PI5P4Kalpha buffer as 0x substrate controls; column 4 receives only substrate buffer as 0x PI5P4Kalpha controls. Final assay buffer consists of 0.038 M HEPES pH 7.4, 0.28 mM EGTA, 0.1% CHAPS, and 5% DMSO (final concentration). Compounds are then transferred via Kalypsys pin tool equipped with 1536-pin array (10 nL slotted pins, V&P Scientific, San Diego, CA). Following addition of compound, 1 microL of ATP (5 microM final concentration, all columns) is added to initiate the reaction. ATP is diluted in an assay buffer consisting of 0.02 M HEPES pH 7.4, 60 mM MgCl2, 15 microM ATP, and 0.1% CHAPS. The plates are then incubated at room temperature for 60 minutes. ADP-Glo reagent 1 is added (2 microL) and plates incubated for 45 minutes, before ADP-Glo reagent 2 (4 microL) is added and plates incubated for 30 minutes. They are then transferred to a ViewLux high-throughput CCD imager (PerkinElmer) wherein single end-point measurements of luminescence are acquired using a clear filter.
% is scaled to controls: 0 for no effect and ±100 for the full control effect.
Also: value at the top dose of about 77 µM.

Chain of Phosphatidylinositol 5-phosphate 4-kinase type-2 alpha (Homo sapiens) (P48426 whole entry, looked up, canonical isoform): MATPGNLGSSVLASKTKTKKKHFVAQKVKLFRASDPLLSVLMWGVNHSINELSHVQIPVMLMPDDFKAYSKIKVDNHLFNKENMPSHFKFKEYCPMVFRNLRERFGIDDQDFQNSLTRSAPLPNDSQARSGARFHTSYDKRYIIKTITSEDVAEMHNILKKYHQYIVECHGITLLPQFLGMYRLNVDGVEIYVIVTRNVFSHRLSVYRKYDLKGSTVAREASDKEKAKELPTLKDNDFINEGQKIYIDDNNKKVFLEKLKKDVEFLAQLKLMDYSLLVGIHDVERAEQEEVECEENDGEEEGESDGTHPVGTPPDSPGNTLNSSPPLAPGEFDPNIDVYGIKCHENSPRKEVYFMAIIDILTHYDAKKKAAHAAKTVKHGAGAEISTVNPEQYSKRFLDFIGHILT

Compound | max response
O=C1NC(=O)N(Cc2ccco2)C(=O)/C1=C\c1ccc(-c2ccc(F)cc2)o1 | -73.5% (active)
O=C(NC1CCCCC1)N1Cc2cc(N3CCCCC3)ccc2-n2nncc2C1 | -0.829%
COC(=O)C1=C(c2ccc(OCc3ccccc3)cc2)C[C@@H]2CC[C@H]1N2C(=O)NCc1cccc(F)c1 | 0.749%
O=C1NC(=O)C(C/C=C/c2ccccc2)C(=O)N1 | -78.1% (active)
CCC(=NCCc1ccccc1)c1c(O)n(C2CCCCC2)c(=O)[nH]c1=O | -4.68%
CCC(=NCCCO)c1c(O)n(-c2ccc(OC)cc2)c(=O)[nH]c1=O | 0.144%
COc1cccc(N2C(=O)NC(=O)/C(=C\c3ccc([N+](=O)[O-])s3)C2=O)c1 | -64.2% (active)
CCC(=O)c1ccc(OCC(=O)N2CCN(CC(=O)Nc3ccc(C)cc3)CC2)cc1 | 1.24%
O=C1NCN(c2ccccc2)C12CCN(C(c1cccs1)c1nnnn1C1CCCCC1)CC2 (stereo not given) | -2.62%
COC(=O)C[C@H]1CC[C@H]2NC[C@@H](O)COC[C@@H]2O1 | -5.22%
S=C(NCCc1ccccc1)N1Cc2cc(N3CCOCC3)ccc2-n2nncc2C1 | -1.37%
O=C(N/N=C/c1c(O)n(Cc2ccccc2)c(=O)[nH]c1=O)c1ccccc1 | -53.6% (active)
COC(=O)CN(CCCl)P1(=O)OCCCN1CCCl (stereo not given) | -2.26%
O=C1NC(=O)N(c2ccccc2)C(=O)/C1=C/c1ccc([N+](=O)[O-])s1 | -72.2% (active)
CC(C)CN1Cc2cc(N3CCCCC3)ccc2-n2nncc2C1 | -0.0123%
COC(=O)C1=C(c2ccc(OCc3ccccc3)cc2)C[C@@H]2CC[C@H]1N2C(=O)NCc1ccc(Cl)cc1 | 5.92%
COc1ccc2c(c1)NP(=S)(c1ccccc1)N2 (stereo not given) | -27.5%
O=C1NC(=O)N(CCc2ccc(F)cc2)C(=O)/C1=C/C=C/c1ccccc1 | -26.8%
Cc1c(C(=O)O)cccc1-n1c(C)cc(/C=C2\C(=O)NC(=O)N(c3ccc4c(c3)OCO4)C2=O)c1C | -18.8%
CCCCC(=O)N/N=C/c1c(O)n(-c2ccccc2)c(=O)[nH]c1=O | -1.14%
COc1ccc(NC(=O)N2Cc3ccccc3-n3nncc3C2)cc1 | -4.3%
O=C(CN1CCCC1=O)NCCc1ccccc1 | 1.78%
COc1ccc(-n2nnnc2C(c2cccc3ccccc23)N2CCC(n3c(=O)[nH]c4ccccc43)CC2)cc1 (stereo not given) | 0.885%
COc1cccc(N2C(=O)NC(=O)/C(=C\c3cn(C)c4ccccc34)C2=O)c1 | 5.95%
O=c1[nH]c(=O)n(Cc2ccccc2)c(O)c1/C=N/Nc1c(F)c(F)c(F)c(F)c1F | 4.31%
O=c1c2ccccc2[nH]c(=S)n1-c1cccc(Cl)c1 | -8.39%
Cc1ncoc1C(=O)NCC1=C(c2cccc3ccccc23)C[C@@H]2CC[C@H]1N2Cc1ccco1 | 7.08%
O=c1c2ccccc2nc(CBr)n1-c1ccc(Cl)cc1 | -9.65%

Compound | max response
C=CCN1C(=O)NC(=O)/C(=C/c2ccc(OCC(=O)Nc3ccc(C)cc3)cc2)C1=O | -72.6% (active)
c1cc2c(c(NC3=NCCCS3)c1)CCCC2 | -10.3%
Cc1ccccc1N1C(=O)NC(=O)/C(=C\c2cc(C)n(C)c2C)C1=O | 0.241%
O=C1CC(=O)N(Cc2ccccc2)C(=O)N1CCCCCCN1C(=O)CC(=O)N(Cc2ccccc2)C1=O | -68.4% (active)
O=C1NC(=O)C(Cc2ccccc2)C(=O)N1 | -28.7%
Cc1cccc(N2C(=O)NC(=O)/C(=C\c3cnn(-c4ccccc4)c3)C2=O)c1 | -69.1% (active)
CC(=O)NCC1=C(c2ccc3ccccc3c2)C[C@@H]2CC[C@H]1N2Cc1ccco1 | -10.1%
CCOC(=O)[C@]12Cc3ccccc3[C@H]1N(C1CCCCC1)C(=O)c1cc(OC)ccc12 | -1.4%
O=C1NC(=O)N(Cc2ccco2)C(=O)/C1=C\c1cccn1CCOc1ccccc1 | -24.2%
C=CCN(CC=C)C(=O)Nc1ccc(OCC)cc1 | -4.12%
CCOC(=O)CNC(=O)N1Cc2cc(N3CCCCC3)ccc2-n2nncc2C1 | 7.51%
CC/C(=N\NC(=O)c1ccccc1O)c1c(O)n(Cc2ccccc2)c(=O)[nH]c1=O | -90.3% (active)
CCOC(=O)[C@]12Cc3cc(OC)ccc3[C@H]1N(C(C)C)C(=O)c1ccccc12 | 1.48%
COc1ccc(N2C(=O)/C(=C/c3ccco3)C(=O)NC2=S)cc1 | -103% (active)
CC(=CCOc1ccc2ccc(=O)oc2c1)C1=CC(=O)C(C)(C)O1 | 4.71%
COc1cccc(C(c2nnnn2-c2ccc3c(c2)OCCO3)N2CCC3(CC2)C(=O)NCN3c2ccccc2)c1OC (stereo not given) | -0.4%
CSCCC(c1nnnn1C(C)(C)C)N1CCC(n2c(=O)[nH]c3ccccc32)CC1 (stereo not given) | 8.06%
c1ccc(N2Cc3ccccc3-n3nncc3C2)nc1 | -2.17%
COc1ccc(C2C=C(C)Oc3c2c(=O)oc2ccccc32)cc1OC (stereo not given) | 1.36%
O=P(OC1=CCCCC1)(c1ccccc1)c1ccccc1 | 1.07%
CCn1cc(CN2CCCC(C(=O)c3cccc(C(F)(F)F)c3)C2)cn1 (stereo not given) | 5.27%
COc1cc(C(=O)N2Cc3ccc(Br)cc3-n3nncc3C2)cc(OC)c1OC | -0.882%
O=C(O)CCn1cc(C=C2C(=O)NC(=S)NC2=O)c(-c2cccc(Br)c2)n1 | -58.5% (active)
O=C(NCC1=C(c2ccc3ccccc3c2)C[C@@H]2CC[C@H]1N2Cc1ccco1)c1cccs1 | -1.39%
CCOC(=O)c1cccc(C2=C(CNC(=O)c3ccncc3)[C@H]3CC[C@@H](C2)N3Cc2ccccc2)c1 | -3.84%
O=c1[nH]c2ccccc2n1C1CCN(C(c2ccnc3ccccc23)c2nnnn2Cc2ccccc2)CC1 (stereo not given) | -3.14%
O=c1[nH]c2ccccc2n1C1CCN(C(c2ccccc2)c2nnnn2Cc2ccccc2)CC1 (stereo not given) | -4.66%

— PubChem BioAssay AID652105 (National Center for Advancing Translational Sciences (NCATS), 2013)
